Source: PubChem BioAssay (Tox21)
Results filed as inconclusive are left out. Activity calls are given as the source filed them. Unless noted, the call rests on the fitted dose curve; in most records, active means well fitted curve in the direction sought with a large enough effect in the repeat runs; inconclusive means weak or mixed curves; inactive means no such curve, though single readings can be large; an effect the other way counts as inactive or inconclusive.

Columns and labels:
[1] = biological target: Luciferin 4-monooxygenase (Photinus pyralis) (UniProt P08659); assay: qHTS assay to identify small molecule inhibitors of firefly luciferase (AID 1224835); further: series mostly up to about 120 µM; nearly all actives have a fitted effect of over 25% in size
Sequence of Luciferin 4-monooxygenase (Photinus pyralis) (P08659 whole entry, looked up): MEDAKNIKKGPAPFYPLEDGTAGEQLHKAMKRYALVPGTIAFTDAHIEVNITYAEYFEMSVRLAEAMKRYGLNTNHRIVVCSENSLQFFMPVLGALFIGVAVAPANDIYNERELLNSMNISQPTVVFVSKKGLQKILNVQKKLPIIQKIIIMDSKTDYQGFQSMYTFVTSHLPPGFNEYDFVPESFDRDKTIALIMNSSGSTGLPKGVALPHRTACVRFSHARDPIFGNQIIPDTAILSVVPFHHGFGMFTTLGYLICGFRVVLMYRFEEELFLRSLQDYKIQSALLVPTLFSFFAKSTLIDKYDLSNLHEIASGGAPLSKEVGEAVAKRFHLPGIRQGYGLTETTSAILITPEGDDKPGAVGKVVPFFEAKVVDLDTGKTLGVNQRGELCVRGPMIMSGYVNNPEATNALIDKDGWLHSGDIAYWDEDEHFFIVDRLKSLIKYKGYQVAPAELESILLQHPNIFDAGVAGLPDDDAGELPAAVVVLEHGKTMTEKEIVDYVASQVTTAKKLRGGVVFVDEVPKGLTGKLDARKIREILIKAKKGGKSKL
Outline: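 Quantitative HTS format; KM concentrations of both substrates. Purified P. pyralis FLuc activity quantified from luminescence images.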

[2] = qHTS assay to identify small molecule agonists of the constitutive androstane receptor (CAR) signaling pathway - cell viability counter screen (AID 1224836); further: series mostly up to about 92 µM; nearly all actives have a fitted effect of over 45% in size
Outline: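 Multiplexed viability check: HepG2-CYP2B6-hCAR cells, 15-point compound dosing, 0.75 uM PK11195 final, 23 h at 37 C, CellTiter-Fluor fluorescence.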

[3] = qHTS assay to identify small molecule antagonists of the constitutive androstane receptor (CAR) signaling pathway - cell viability counter screen (AID 1224837); further: series mostly up to about 92 µM; nearly all actives have a fitted effect of over 45% in size
Outline: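 To flag cytotoxic false antagonists, HepG2 hCAR/CYP2B6-2.2kb cells were treated 23 hr with 15-concentration compound series and 50 nM CITCO at 37 C/5% CO2; CellTiter-Fluor fluorescence was the measured end point.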

[4] = biological target: Nuclear receptor subfamily 1 group I member 3 (Homo sapiens) (UniProt Q14994); assay: qHTS assay to identify small molecule agonists of the constitutive androstane receptor (CAR) signaling pathway (AID 1224839);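 further: HepG2 cells stably carrying human CAR and a CYP2B6 luciferase reporter; series mostly up to about 92 µM; nearly all actives have a fitted effect of over 15% in size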
Sequence of Nuclear receptor subfamily 1 group I member 3 (Homo sapiens) (Q14994 whole entry, looked up): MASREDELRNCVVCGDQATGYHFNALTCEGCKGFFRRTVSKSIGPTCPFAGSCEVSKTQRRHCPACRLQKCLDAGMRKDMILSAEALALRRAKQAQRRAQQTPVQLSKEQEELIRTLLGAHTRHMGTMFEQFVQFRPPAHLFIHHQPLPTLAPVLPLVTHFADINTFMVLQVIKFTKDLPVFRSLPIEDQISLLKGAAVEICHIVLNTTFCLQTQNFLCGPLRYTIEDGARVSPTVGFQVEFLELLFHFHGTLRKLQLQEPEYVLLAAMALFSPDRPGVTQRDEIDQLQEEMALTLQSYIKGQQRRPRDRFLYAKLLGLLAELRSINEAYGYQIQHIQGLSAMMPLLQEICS
Outline: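 Using human hepatoma HepG2 cells engineered with hCAR and a CYP2B6-2.2kb reporter, 15-concentration compound series were incubated 24 h alongside PK11195 at 0.75 uM final, with luminescence quantified afterwards.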

[5] = qHTS assay to identify small molecule antagonists of the estrogen related receptor signaling pathway with the pleiotropic PPARgamma coactivator (PGC) from Tox21 10K library - cell viability counter screen (AID 1224840; active means well fitted cell-killing curve with a large enough effect in the repeat runs, not every such curve was filed as active; further: nearly all actives have a fitted effect of over 40% in size)
Outline: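 Seeded PGC/ERR cells (2,000/well, 6 h, 37 C/5% CO2) get compound by pin tool; 17.5 h incubation at 37 C; CellTiter-Fluor added, 30 min, fluorescence measured.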

[6] = biological target: Thyrotropin receptor (Homo sapiens) (UniProt P16473); assay: qHTS assay to identify small molecule agonists of the thyroid stimulating hormone receptor (TSHR) signaling pathway (AID 1224843; calls by dose curve; further: nearly all actives have a fitted effect of over 45% in size)
Sequence of Thyrotropin receptor (Homo sapiens) (P16473 whole entry, looked up): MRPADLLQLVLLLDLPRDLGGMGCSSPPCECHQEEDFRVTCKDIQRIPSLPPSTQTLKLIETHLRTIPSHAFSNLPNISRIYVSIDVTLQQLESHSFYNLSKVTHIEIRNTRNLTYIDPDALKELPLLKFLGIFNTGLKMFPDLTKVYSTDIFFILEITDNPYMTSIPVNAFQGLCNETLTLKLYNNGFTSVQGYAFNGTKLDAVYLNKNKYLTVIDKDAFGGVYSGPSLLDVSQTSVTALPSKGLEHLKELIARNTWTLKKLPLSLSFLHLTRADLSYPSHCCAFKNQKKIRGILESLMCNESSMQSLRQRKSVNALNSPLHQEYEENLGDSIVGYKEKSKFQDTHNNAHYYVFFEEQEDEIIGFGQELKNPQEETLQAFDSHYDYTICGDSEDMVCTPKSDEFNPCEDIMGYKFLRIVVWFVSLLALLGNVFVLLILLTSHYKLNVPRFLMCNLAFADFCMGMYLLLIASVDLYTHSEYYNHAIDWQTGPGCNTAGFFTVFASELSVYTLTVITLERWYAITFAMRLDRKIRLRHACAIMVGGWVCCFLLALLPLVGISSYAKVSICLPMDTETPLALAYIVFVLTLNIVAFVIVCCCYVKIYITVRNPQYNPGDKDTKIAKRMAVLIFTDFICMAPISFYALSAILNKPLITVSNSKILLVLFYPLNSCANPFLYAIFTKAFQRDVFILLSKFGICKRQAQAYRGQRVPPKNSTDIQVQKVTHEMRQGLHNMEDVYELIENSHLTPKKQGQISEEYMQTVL
Outline: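 Compounds are titrated over 15 concentrations, in triplicate, onto TSHR-HEK293 cells seeded at 800/well. Plates sit 30 min at room temperature before cAMP-d2 and anti-cAMP cryptate are added; signal is read after a further hour.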

[7] = qHTS assay to identify small molecule agonists of H2AX (AID 1224845; active means well fitted activation curve with a large enough effect in the signal ratio in the repeat runs, not every such curve was filed as active; the % refers to the signal ratio)
Outline: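 Wild-type CHO-K1 cells plated overnight, then exposed 3 hr at 37C to compounds at 15 concentrations (0.76% DMSO). Lysed, then HTRF anti-pH2AX(S139)-cryptate/anti-H2AX-d2 detection after 24 hr at room temperature; emissions 665 and 620 nm.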

[8] = qHTS assay to identify small molecule agonists of the hypoxia (HIF-1) signaling pathway (AID 1224846; active means well fitted activation curve with a large enough effect in the signal ratio in the repeat runs, not every such curve was filed as active; the % refers to the signal ratio)
Outline: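 Reporter induction in HRE-bla ME-180 cells is taken as agonism: cells sit 5 hrs after plating, receive compounds or DMSO only, incubate 17 hrs at 37C under 5% CO2, and are loaded with CCF4-AM for beta-lactamase FRET measurement.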

[9] = qHTS RealTime-Glo MT Cell Viability Assay in HepG2 cells - 24 hour (AID 1224867); further: nearly all actives have a fitted effect of over 50% in size
Outline: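 HepG2 cells (600/well) were dispensed with RealTime-Glo reagents, incubated 5 h at 37 °C, then treated with compounds in DMSO for up to 40 h. Nonlytic NanoLuc luminescence reflecting viable cells was read at each stated time point.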

[10] = qHTS RealTime-Glo MT Cell Viability Assay in HEK293 cells - 32 hour (AID 1224868); further: top concentration of the series differs between compounds; nearly all actives have a fitted effect of over 50% in size
Outline: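 HEK293 cells seeded with NanoLuc/prosubstrate reagent, rested 5 h at 37 C, then dosed and kept at 37 C up to 40 h. Nonlytic real-time luminescence from viable cells read at 0, 8, 16, 24, 32 and 40 h.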

[11] = A CellTox Green Cytotoxicity Assay to monitor cytotoxicity in HEK293 cells - 0 hour (AID 1224869); further: nearly all actives have a fitted effect of over 50% in size
Outline: (§1)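 Tox21 screen in HEK293: membrane-impermeant cyanine dye fluoresces on binding dead-cell DNA; compound pinned 5 h post-seeding, plates held at 37 C, signal read repeatedly through 40 h.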

[12] = qHTS RealTime-Glo MT Cell Viability Assay in HepG2 cells - 40 hour (AID 1224870); further: nearly all actives have a fitted effect of over 50% in size
Outline: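 HepG2 cells mixed with RealTime-Glo MT reagents (NanoLuc plus cell-permeant prosubstrate) were seeded at 600 cells/well, incubated 5 h at 37 C/5% CO2, then pinned with compounds in DMSO; nonlytic luminescence tracked viability during 40 h treatment.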

[13] = A CellTox Green Cytotoxicity Assay to monitor cytotoxicity in HEK293 cells - 40 hour (AID 1224871); further: nearly all actives have a fitted effect of over 45% in size
Outline: as §1

[14] = qHTS assay to identify small molecule antagonists of the estrogen related receptor signaling pathway with the pleiotropic PPARgamma coactivator (PGC) from Tox21 10K library (AID 1224841; call rule not given here)
Outline: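 Test chemicals dissolved in DMSO were applied to pre-incubated (6 h) PGC/ERR cells at 2,000 cells/well for an 18 h, 37 C treatment; reporter luminescence was then read using One-Glo.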

[15] = qHTS assay to identify small molecule agonists of the estrogen related receptor signaling pathway with the pleiotropic PPARgamma coactivator (PGC) from Tox21 10K library (AID 1224842); further: nearly all actives have a fitted effect of over 15% in size
Outline: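 PGC/ERR reporter cells (NTP line) were seeded 2,000 per well, rested 6 h at 37 C/5% CO2, then pin-dosed with compounds in DMSO for 18 h at 37 C; luciferase read by One-Glo luminescence after 30 min at room temperature.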

[16] = qHTS assay to identify small molecule agonists of the hypoxia (HIF-1) signaling pathway - cell viability counter screen (AID 1224844; calls by dose curve; further: nearly all actives have a fitted effect of over 50% in size)
Outline: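 HRE-bla ME-180; 0.5% dFBS; cpd 17 h, 37C, 5% CO2; CellTiter-Glo lum., 30 min RT, post-FRET read, same wells.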

[17] = qHTS assay to identify small molecule agonists of H2AX - cell viability counter screen (AID 1224847; calls by dose curve; further: top concentration of the series differs between compounds; nearly all actives have a fitted effect of over 30% in size)
Outline: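 After overnight plating of 1000 CHO-K1 cells per well, a 15-concentration compound series was applied for 3 hr at 37C. Luminescence from CellTiter-Glo, read following 30 min at room temperature, reflected cell viability.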

[18] = qHTS assay to identify small molecule antagonists of the estrogen related receptor (ERR) signaling pathway from Tox21 library (AID 1224848); further: nearly all actives have a fitted effect of over 50% in size
Outline: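 First, 2,000 ERR cells per well were plated and held 6 h at 37 C/5% CO2. Next, compounds in DMSO were pinned in and left 18 h at 37 C. Finally, ONE-Glo was added and luminescence read after 30 min at room temperature.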

[19] = qHTS assay to identify small molecule agonists of the estrogen related receptor (ERR) signaling pathway from Tox21 library (AID 1224849; calls by dose curve; further: nearly all actives have a fitted effect of over 15% in size)
Outline: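 Tox21 compounds tested for ERR agonism in an NTP reporter cell line: 18 h treatment at 37 C, then ONE-Glo luminescence.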

Measured: Potency

CN1CCC(=C2c3ccccc3CCc3cccnc32)CC1
inactive: [1] | [2] | [3] | [4] | [5] | [6] | [7] | [8] | [9] | [10] | [11] | [12] | [13]

CCOc1ccccc1OCC
inactive: [1] | [2] | [3] | [5] | [14] | [15] | [6] | [16] | [8] | [17] | [18] | [19] | [9] | [10] | [11] | [12] | [13]

O=C(O)Cc1csc(-c2ccc(Cl)cc2)n1
inactive: [1] | [2] | [3] | [4] | [5] | [6] | [16] | [7] | [8] | [17] | [9] | [10] | [11] | [12] | [13]

CC(=O)OCC(=O)[C@@]1(O)[C@H](C)C[C@H]2[C@@H]3CCC4=CC(=O)C=C[C@]4(C)[C@@]3(F)[C@@H](O)C[C@@]21C
inactive: [1] | [2] | [3] | [5] | [14] | [15] | [6] | [16] | [18] | [19] | [9] | [10] | [11] | [12] | [13]

CN1C(C)(C)CC(O)CC1(C)C
inactive: [1] | [2] | [3] | [4] | [5] | [6] | [16] | [7] | [8] | [17] | [9] | [10] | [11] | [12] | [13]

CCOCC(C)O (stereo not drawn)
inactive: [1] | [2] | [3] | [5] | [14] | [15] | [6] | [16] | [7] | [8] | [17] | [18] | [19] | [9] | [10] | [11] | [12] | [13]

CCOC(=O)c1cnc2c(cnn2CC)c1NN=C(C)C
inactive: [1] | [2] | [3] | [4] | [5] | [17] | [9] | [10] | [11] | [12]

CCCCOCCOC(=O)COc1cc(Cl)c(Cl)cc1Cl
inactive: [1] | [2] | [3] | [4] | [5] | [6] | [16] | [7] | [8] | [9] | [10] | [11] | [12] | [13]

CCN[C@H]1C[C@H](C)S(=O)(=O)c2sc(S(N)(=O)=O)cc21
inactive: [1] | [2] | [3] | [4] | [5] | [6] | [16] | [17] | [9] | [10] | [11] | [12] | [13]

CC(C)(N)C#N
inactive: [1] | [2] | [3] | [5] | [14] | [15] | [16] | [7] | [8] | [17] | [18] | [19] | [9] | [10] | [11] | [12] | [13]

O=C(O)CNC(=O)c1ccccc1
inactive: [1] | [2] | [3] | [5] | [6] | [7] | [8] | [17] | [9] | [10] | [11] | [12] | [13]

C[N+]1(C)CCCC(OC(=O)C(O)(c2ccccc2)c2ccccc2)C1 (stereo not drawn)
inactive: [1] | [2] | [3] | [5] | [17] | [18] | [19] | [9] | [10] | [11] | [12] | [13]

C=CN1CCCCCC1=O
inactive: [1] | [2] | [3] | [5] | [6] | [16] | [7] | [8] | [17] | [9] | [10] | [11] | [12] | [13]

CCC(=O)OCc1ccccc1
inactive: [1] | [2] | [3] | [5] | [6] | [16] | [7] | [8] | [9] | [10] | [11] | [12] | [13]

CC(C)[C@H]1CC[C@@H](C)CC1=O
inactive: [1] | [2] | [3] | [5] | [6] | [16] | [7] | [8] | [9] | [10] | [11] | [12] | [13]

CCNS(=O)(=O)c1ccc(C)cc1
inactive: [1] | [2] | [3] | [5] | [7] | [8] | [17] | [9] | [10] | [11] | [12]
